High-throughput results deposited in PubChem by National Center for Advancing Translational Sciences (NCATS).
G9a block – blocks human histone lysine methyltransferase G9a. Potency, µM (doses to about 102 µM), most hits filed as inhibitors. Q96KQ7. G9a H3K9 monomethylation, AlphaScreen, 2 h. hit rate 8.8% among 350,000; note: nearly all actives have a fitted effect of over 75% in size
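G9a (20 nM) preincubated 15 min RT with compounds, then 500 nM biotinylated H3K9 peptide and 20 uM SAM added; 2 h RT reaction. Monomethyl-H3K9 product detected by AlphaScreen with anti-H3K9me1 antibody, streptavidin donor and anti-rabbit IgG acceptor beads.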
VDR inhibitor – vitamin D3 receptor (human) inhibition | VDR-SRC2-3 peptide fluorescence polarization, 2 h | hit rate 0.93% among 400,000 | Potency, µM, actives largely listed as inhibitors
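Two reagent solutions held at 4 deg C in the dark were dispensed, compounds pinned at 23 nl, and the mixture incubated 2 h at room temperature. Read-out: fluorescence polarization of VDR–SRC2-3 peptide binding.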
PLK1 PBD inh – inhibitors of human PLK1 polo-box domain binding; hit rate 2.8% among 360,000; P53350; Plk1 PBD binding of FITC phosphopeptide, fluorescence polarization; Potency, µM, hits mostly inhibitors; note: series mostly up to about 57 µM; nearly all actives have a fitted effect of over 65% in size
BAZ2B block – BAZ2B (human) inhibition. Q9UIF8. AlphaScreen BAZ2B-H3K14Ac peptide displacement. Potency, µM (doses to about 114 µM), hits mostly inhibitors. hit rate 4.4% among 360,000. AID 504333; note: nearly all actives have a fitted effect of over 60% in size
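In this displacement format the biotinylated H3(5-23) peptide acetylated at Lys14 serves as ligand at 50 nM, with BAZ2B at 50 nM in PBS pH 7.4 containing 0.01% Tween-20. Donor and acceptor beads are 10 ug/mL final.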
JMJD2A Tudor – JMJD2A Tudor domain (human) inhibition | AID 504339 | Potency, µM (doses to about 114 µM), most hits filed as inhibitors | hit rate 4.4% among 390,000 | AlphaScreen JMJD2A-Tudor / H3K4me3 peptide binding | O75164; note: nearly all actives have a fitted effect of over 50% in size
HP1b chromo inh – blocks HP1-beta chromodomain binding to methylated histone tails; hit rate 0.56% among 390,000; Potency, µM (series often up to 114 µM), actives largely listed as inhibitors; AlphaScreen HP1-beta / biotin-H3K9me3 peptide binding; P83916; AID 540317; note: nearly all actives have a fitted effect of over 70% in size
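AlphaScreen: HP1-beta (50 nM) preformed 30 min with biotin-H3(1-18)K9me3 peptide (50 nM) in PBS pH 7.4, 0.01% Tween-20. Compound added for 30 min at RT, then streptavidin donor/nickel chelate acceptor beads (10 ug/mL) for 30 min.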
Large screens that a line does not name were inactive; ! = not active in a repeat. Only some compounds are listed: those with a hit (about 11% of all), similar ones and a draw of the others. Calls come from the whole dose curve; as a rule, active = well fitted curve in the direction sought with a large enough effect; inconclusive = small, poorly fitted or top-dose-only effect, or another doubt; inactive = no such curve, though single readings can be large; an effect the other way counts as inactive or inconclusive.

c1ccc(CSc2ccc(-c3cccs3)nn2)nc1	G9a block 16µM, PLK1 PBD inh inconclusive
COC(=O)/C(=C/c1cn(C(C)=O)c2ccccc12)[N+](=O)[O-]	G9a block inconclusive, PLK1 PBD inh inconclusive
Cc1ccc(-n2c(CSc3nc(C)cc(C)n3)n[nH]c2=S)cc1	G9a block 3.98µM, JMJD2A Tudor 25.1µM
O=S(=O)(Nc1ccccc1Cl)c1cc(NC(=S)NCCN2CCOCC2)ccc1Cl	none
O=C(O)c1ccc(S(=O)(=O)c2ccc(Sc3ccc(C(=O)O)c(C(=O)O)c3)cc2)cc1	G9a block 44.7µM, BAZ2B block 50.1µM
COc1ccc(-c2nc(CSCC(=O)NC3CC3)c(C)o2)cc1OC	none
COc1ccccc1C1C2=C(N=c3s/c(=C/c4cccc(OCC(=O)O)c4)c(=O)n31)c1ccccc1CC2 (stereo not given)	G9a block 14µM, VDR inhibitor inconclusive, PLK1 PBD inh inconclusive, BAZ2B block 50µM, JMJD2A Tudor 35µM, HP1b chromo inh inconclusive
CCc1cccc(NC(=O)Cn2c(=O)n(CCC(=O)NCc3ccccc3Cl)c(=O)c3sccc32)c1	none (no result: PLK1 PBD inh)
Cc1cc(C)c(C(=O)N2CCCC(CNS(=O)(=O)N(C)C)C2)o1 (stereo not given)	none
COc1ccc(-n2c(Cc3cccn3C)nnc2SCC(=O)Nc2nccs2)cc1	G9a block inconclusive, BAZ2B block inconclusive
CC(C)(C)OC(=O)N1CCN(C(=O)c2[nH]cnc2C(=O)NCC(=O)OCc2ccccc2)CC1	G9a block 71µM
Cc1cccc2sc(=S)[nH]c12	PLK1 PBD inh 21µM (no result: G9a block, VDR inhibitor, BAZ2B block, JMJD2A Tudor, HP1b chromo inh)
O=C(Nc1ccc(N2CCOCC2)cc1)C1CCN(S(=O)(=O)c2ccc3c(c2)OCCO3)CC1	none
CN(CC(=O)NCCc1ccc(S(N)(=O)=O)cc1)S(=O)(=O)c1cccc2nsnc12	none (no result: G9a block)
O=C(O)COCC(=O)N1CCN(C2c3ccccc3-c3ccccc32)CC1	none
O=C(CN1CCN(c2ccc(O)cc2)CC1)NCC(=O)Nc1ccc(F)c(F)c1F	G9a block inconclusive, JMJD2A Tudor 45µM, HP1b chromo inh inconclusive
O=c1c2ccccc2cnn1Cc1n[nH]c(=S)n1-c1ccc(Cl)cc1	G9a block 1.8µM, JMJD2A Tudor 22µM
Cc1ccccc1S(=O)(=O)NC(=O)C1(C)CCN1C(=O)Cc1cccs1 (stereo not given)	none (no result: G9a block, VDR inhibitor, BAZ2B block, JMJD2A Tudor, HP1b chromo inh)
O=C(Nc1nnc(C2=COCCO2)o1)c1ccc(S(=O)(=O)N2CCCC2)cc1	G9a block inconclusive, JMJD2A Tudor 50µM (no result: BAZ2B block)
CCc1ccc(-n2nc(C)c3c(C)cc(=O)n(CC(=O)Nc4cc(Cl)ccc4OC)c32)cc1	none (no result: PLK1 PBD inh)
CCCOc1ccc(C(=O)NC(=S)NCc2cccnc2)cc1	G9a block 45µM, BAZ2B block inconclusive
Cc1c(C(=O)OCC2CCCO2)[nH]c2c1C(=O)CC(c1ccc(N(C)C)cc1)C2 (stereo not given)	G9a block 14.1µM, BAZ2B block 44.7µM, JMJD2A Tudor 50.1µM
N#Cc1cccc(NC(=O)CC2CCCC2)c1	none
CSS(=O)(=O)c1cccc2cccnc12	G9a block 0.282µM, VDR inhibitor 11.2µM, PLK1 PBD inh 2.38µM, BAZ2B block 14.1µM, JMJD2A Tudor 3.16µM
N=c1n(CCN2CCCC2)c2ccccc2n1CC(O)c1ccc(Cl)c(Cl)c1 (stereo not given)	G9a block inconclusive, PLK1 PBD inh 24µM, JMJD2A Tudor inconclusive
COCCN(C(=S)Nc1cccc(OC)c1)C1CCN(C(C)C)CC1	none
COc1cc(/C=C2\SC(=S)N(CCCCC(=O)O)C2=O)ccc1OS(=O)(=O)c1ccc(C)cc1	G9a block inconclusive, VDR inhibitor inconclusive, PLK1 PBD inh 29.9µM, BAZ2B block 35.5µM, JMJD2A Tudor 50.1µM, HP1b chromo inh inconclusive
COc1ccccc1CC(=O)c1ccc(OCc2ccccc2)cc1	none
O=c1[nH]c2cc3c(cc2cc1C(c1nnnn1Cc1ccccc1)N1CCCCCC1)OCCO3 (stereo not given)	G9a block 14.1µM
Cc1ccc(/C=N/Nc2nnc(Cl)c3ccccc23)cc1	G9a block 45µM, BAZ2B block inconclusive
O=C(COc1ccccc1)Nc1cc(S(=O)(=O)N2CCOCC2)ccc1N1CCCC1	G9a block inconclusive
COCCN(C(=O)c1ccc(OCC(C)C)cc1)c1c(N)n(Cc2ccccc2)c(=O)[nH]c1=O	G9a block 35µM
FC(F)(F)c1ccccc1C1C2=C(Nc3ncnn31)c1ccccc1CCC2 (stereo not given)	G9a block inconclusive (no result: VDR inhibitor, PLK1 PBD inh, JMJD2A Tudor, HP1b chromo inh)
Cc1ccc(S(=O)(=O)N/N=C/c2ccc3nccnc3c2)cc1	G9a block 3.2µM, PLK1 PBD inh inconclusive
CCOc1ccc(-c2nc(CSCC(=O)N3CCN(C(=O)c4ccco4)CC3)c(C)o2)cc1	G9a block 50µM
CCN1C=C(Cc2ccc(F)cc2)C2=C(C1)C(c1ccc(F)cc1)C(C#N)=C(N)O2 (stereo not given)	G9a block inconclusive, BAZ2B block inconclusive, JMJD2A Tudor 50.1µM
Cc1ccc(Cl)cc1NS(=O)(=O)c1cc2c(cc1F)NC(=O)CC2	none (no result: G9a block, VDR inhibitor, PLK1 PBD inh, BAZ2B block, HP1b chromo inh)
COc1ccc(OC)c(C(c2nnnn2C2CCCC2)N2CCc3ccccc3C2)c1 (stereo not given)	G9a block inconclusive, BAZ2B block inconclusive
Cc1cc(C)cc(NC(=O)N2CCNC(=O)C2CC(=O)Nc2cc(Cl)ccc2Cl)c1 (stereo not given)	none
O=C(COc1ccc(Cl)cc1Cl)NCC1(N2CCOCC2)CCCCC1	none (no result: G9a block, BAZ2B block)
O=C(O)c1cccc(-c2ccc3c(c2)OCO3)c1	VDR inhibitor inconclusive
COc1ccccc1NC(=O)CN1C(=O)C(C)(C)c2ccccc21	none (no result: PLK1 PBD inh)
CN(C(Cc1ccc(OS(=O)(=O)c2cccc3cnccc23)cc1)C(=O)N1CCN(c2ccccc2)CC1)S(=O)(=O)c1cccc2cnccc12 (stereo not given)	G9a block 16µM!, VDR inhibitor inconclusive (no result: PLK1 PBD inh, BAZ2B block, JMJD2A Tudor, HP1b chromo inh)
COc1cccc(CNC(=O)c2cccc(NC(=O)C3=C(C)OCCS3)c2)c1	G9a block inconclusive
C#CCOCCOCCOCCNc1nc(N2CCN(C(=O)CCCCCCCCCCNC(=O)Cn3cc(CCCCCN)nn3)CC2)nc(N2CCN(C(=O)CCCCCCCCCCNC(=O)[C@H]([C@@H](C)CC)n3cc(CCCCN=C(N)N)nn3)CC2)n1	BAZ2B block 56µM, JMJD2A Tudor 56µM, HP1b chromo inh inconclusive
O=C(C(Cc1ccccc1)n1cccc1)N1CCN(c2cccc(Cl)c2)CC1 (stereo not given)	G9a block inconclusive
CC(C)NC(=S)NNc1nc2ccccc2s1	G9a block 2.2µM, VDR inhibitor inconclusive, PLK1 PBD inh inconclusive, JMJD2A Tudor 45µM, HP1b chromo inh 50µM
Cc1cc(SCCC(=O)O)nc2c(C)cccc12	G9a block 79µM
CCn1ccc2cc(S(=O)(=O)N3CCCN(C(=O)Nc4ccc(C)cc4Cl)CC3)ccc21	none (no result: PLK1 PBD inh)
O=C(NNC(=O)C12CC3CC(CC(Cl)(C3)C1)C2)c1ccncc1	none
O=C(CONS(=O)(=O)c1ccc(Cl)cc1)NCCNc1ncc(C(F)(F)F)cc1Cl	G9a block 56µM
Fc1ccc(CNC2CCN(Cc3ccccc3)CC2)cc1	none (no result: G9a block)
O=C(COC(=O)c1ccc(NS(=O)(=O)c2cccs2)cc1)NCc1ccco1	G9a block inconclusive, PLK1 PBD inh inconclusive, BAZ2B block 32µM
COc1ccc(-c2csc(NC(=O)CCn3cnc4ccccc4c3=O)n2)cc1OC	none
CN(c1ccccc1)S(=O)(=O)c1ccc(C(=O)Nc2nnc(-c3ccco3)o2)cc1	G9a block inconclusive, PLK1 PBD inh inconclusive (no result: BAZ2B block)
